# High-throughput results deposited in PubChem by National Center for Advancing Translational Sciences (NCATS).
# SMN2 splice enh: increases expression of the SMN2 splice variant; HEK293 SMN2-luciferase splicing reporter, luminescence, 30-36 h; Potency, µM (top dose mostly 46.1 µM), for inactives: at the highest dose activity change, positive = activation, actives largely listed as activators; actives 2.8% (n = 210,000); AID 1458; also: % of control where 0% means no effect; nearly all actives have a fitted effect of over 55% in size
#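 HEK293 cells carry an SMN2 minigene-luciferase reporter in which exon 7 inclusion puts luciferase in frame. Cells were seeded at 2000 cells/well, attached for 10-12 hours, then exposed to compounds for 30-36 hours at 37C before ONE-Glo luminescence.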
# NPC1 prom act: activators of NPC1 promoter. Huh7 NPC1 promoter luciferase reporter, 24 h. Potency, µM (highest dose often 9.22 µM), without a hit: at the highest dose activation, hits mostly activators. actives 2.4% (n = 320,000); also: % of control where 0% means no effect; nearly all actives have a fitted effect of over 60% in size
#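 Stable NPC1-promoter luciferase Huh7 line; cpd (DMSO) 24 h, 37 °C, 5% CO2; Amplite luciferase reagent 10 min RT; luminescence readout. qHTS format.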
# ELG1 genotox: genotoxicity induction in ELG1-luciferase HEK293T cells; actives 1.3% (n = 330,000); Potency, µM (titrated, usually from 46 µM), for inactives: at the highest dose activity change, positive = activation, hits mostly activators; HEK293T ELG1-luciferase reporter, luminescence, 16 h; AID 504466; also: % of control where 0% means no effect; nearly all actives have a fitted effect of over 60% in size
#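 DMSO vehicle served as control against compound-treated ELG1-luciferase HEK293T cells; exposure lasted 16 hr at 37 °C and 5% CO2, followed by ONE-Glo luminescence detection after 30 min.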
# ELG1 DNA repair: ELG1-dependent DNA repair inhibition. HEK293T ELG1-luciferase reporter, luminescence, 16 h; DNA damage induced by 5-fluorouridine. Potency, µM (titrated, usually from 46.1 µM), inactives show at the top dose activity change, negative = inhibition, most hits filed as inhibitors. actives 2.3% (n = 330,000); also: % is scaled to controls: 0 for no effect and ±100 for the full control effect; nearly all actives have a fitted effect of over 55% in size
#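 DMSO vehicle served as the neutral condition. Each well held 2,000 cells given 5-fluorouridine plus compound; after 16 hr at 37 °C/5% CO2, ONE-Glo was added and luciferase measured 30 min later.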
# FLuc counter: counter-screen for miR-21 project: firefly luciferase inhibitors or activators. AID 588342. P08659. actives 6.9% (n = 360,000). purified FLuc, Km substrates, luminescence inhibition. Potency, µM (top dose mostly 57.5 µM), inactives show at the highest dose activity change, negative = inhibition, usual class: inhibitors;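 also: plate controls were vehicle for no effect and reference inhibitor for full effect; nearly all actives have a fitted effect of over 55% in size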
# Target sequence (P08659 whole entry, looked up): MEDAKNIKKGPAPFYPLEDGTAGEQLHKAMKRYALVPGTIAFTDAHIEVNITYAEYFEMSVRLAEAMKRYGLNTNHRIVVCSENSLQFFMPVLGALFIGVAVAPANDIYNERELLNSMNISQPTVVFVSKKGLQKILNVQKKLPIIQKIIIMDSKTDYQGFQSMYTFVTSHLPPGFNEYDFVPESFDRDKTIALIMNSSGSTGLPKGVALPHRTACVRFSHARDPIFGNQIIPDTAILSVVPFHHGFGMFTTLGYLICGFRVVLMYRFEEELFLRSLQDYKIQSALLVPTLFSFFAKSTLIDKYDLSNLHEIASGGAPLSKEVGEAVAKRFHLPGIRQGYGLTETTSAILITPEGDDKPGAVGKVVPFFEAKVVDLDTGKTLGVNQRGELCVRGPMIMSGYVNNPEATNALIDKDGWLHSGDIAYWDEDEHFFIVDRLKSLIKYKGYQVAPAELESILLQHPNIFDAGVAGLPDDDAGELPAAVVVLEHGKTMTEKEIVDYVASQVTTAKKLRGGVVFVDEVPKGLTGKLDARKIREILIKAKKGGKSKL
#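 Purified P. pyralis luciferase, 10 nM final, with Km-level 10 uM D-luciferin and 10 uM ATP in 50 mM Tris acetate pH 7.5, 10 mM Mg acetate, 0.01% Tween-20, 0.05% BSA; 6-point qHTS titration about 60 µM downward; luminescence read.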
# Rab9 promoter act: activators of Rab9 promoter. Huh7 Rab9 promoter-luciferase reporter, luminescence, 24 h. Potency, µM (titrated, usually from 9.22 µM), for the others: at the highest dose activation, negative = inhibition, hits mostly activators. actives 2.8% (n = 320,000); also: % of control where 0% means no effect; nearly all actives have a fitted effect of over 60% in size
#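 Huh7 cells stably carrying Rab9 promoter–luciferase reporter, plated 1500 cells/well, compound added after 2 h and incubated 24 h at 37 °C; luciferase luminescence then read after 10 min with detection reagent.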
# Numbers without * were called inactive; ? = inconclusive; . = no result shown; [ ] = dose if it differs, or a comment. Shown are actives, neighbours in structure and some others; about 9.3% of the full set was active somewhere. Calls follow the shape of the dose curve; as a rule, active = well fitted curve in the direction sought with a large enough effect; inconclusive = small, poorly fitted or top-dose-only effect, or another doubt; inactive = no such curve, though single readings can be large; an effect the other way counts as inactive or inconclusive. Potency is read from the fitted curve at half-maximal effect.
SMILES,SMN2 splice enh,NPC1 prom act,ELG1 genotox,ELG1 DNA repair,FLuc counter,Rab9 promoter act
COCc1ccc(C(=O)N2CCCC(Nc3ccc(F)c(F)c3)C2)s1 (centres undefined),.,-1%,0%,-21%,-2%,9%
Cc1cc(Cl)ccc1OCC(=O)NNC(=O)c1ccc(=O)[nH]c1,.,.,1%,2%,.,.
CCOc1ccc(N2C(=O)CC(SC(=NC)Nc3ccc4c(c3)OCO4)C2=O)cc1 (centres undefined),17%,-3%,-9%,26µM*,-2%,-7%
Cc1ccc(NC(=O)c2ccc3ncsc3c2)cc1S(=O)(=O)N(C)C,.,0.35µM*,?,?,2.1µM*,0.35µM*
O=C(O)c1ccc(S(=O)(=O)c2ccc(Sc3ccc(C(=O)O)c(C(=O)O)c3)cc2)cc1,13%,-7%,0%,5%,11µM*,-8%
Cc1cc(C)c2cc3c(N)c(C(=O)N4CCOCC4)sc3nc2c1,.,?,8%,5%,11µM*,?
CC(=O)Nc1ccc(S(=O)(=O)N(C#N)c2nc(N(C)C)nc(N(C)C)n2)cc1,.,1%,0%,-15%,-6%,-4%
Cc1ccc(CNC(=O)c2cc3c(-c4ccc(Cl)cc4)nn(C)c3s2)o1,-43%,-18%,-17%,16µM*,4%,-12%
COc1cc2c(cc1OC)C(NNC(=O)c1ccc(Br)o1)=NC(C)(C)C2,.,-5%,-7%,?,-1%,-3%
Cc1ccc(OCCn2nnc3ccccc32)cc1C,.,2.5µM*,?,?,21µM*,2.5µM*
COc1cc(C(C)=O)ccc1OCC(O)CNCC(O)c1ccccc1 (centres undefined),.,0%,0%,?,1%,2%
CCCOc1ncnc2c1[nH]c1ccc(C)cc12,.,2.8µM*,?,?,1.2µM*,?
COc1ccc(CCCNC(=O)C2CCC(=O)N(CCc3cccc(F)c3)C2)cc1 (centres undefined),.,-4%,4%,2%,6%,6%
COc1ccc(C(=O)CN2C(=O)c3ccccc3C2=O)c(OC)c1,.,24%,?,?,15µM*,?
CCOc1ccccc1NC(=S)Nc1ncccc1C,.,-1%,-1%,?,?,0%
Cc1cccnc1NC(=S)NCCc1ccccc1,?,24%,?,?,17µM*,?
COc1ccc(-c2cnc(C)o2)cc1S(=O)(=O)Nc1c(C)cc(C)cc1C,.,.,.,.,-8%,.
CCOc1ccc(/C=C/C(=O)c2c(O)c3ccccc3oc2=O)cc1,-23%,-1%,1%,15%,11µM*,15%
COCCN1CCN(c2cc(-c3ccccc3)nc3cc(-c4cccc(F)c4)nn23)CC1,-104%,-6%,-13%,15µM*,1%,-3%
O=C(c1cnn(C(=O)c2ccco2)c1)c1ccccc1O,.,.,-1%,-15%,.,.
COc1cccc(C(=O)O/N=C(\N)c2ccncc2)c1,12%,?,?,?,1.3µM*,-1%
C/C=C(\C)C(=O)O[C@@H]([C@H](O)c1cc2ccc(=O)oc2cc1OC)C(C)(C)O,.,-2%,5%,5%,-2%,-2%
O=C(Nc1ccc(COc2ccccc2)cc1)Nc1cccc(C(=O)O)c1,.,?,11%,?,0.85µM*,2.8µM*
Cc1ccc(NN2C(=O)C=C(c3ccccc3)C2=O)cc1,-4%,0%,17%,?,?,-5%
COc1ccc(NC(=O)c2ccccc2SC)c(OC)c1,-1%,-6%,2%,15%,-13%,-6%
SMILES,SMN2 splice enh,NPC1 prom act,ELG1 genotox,ELG1 DNA repair,FLuc counter,Rab9 promoter act
COC(=O)c1ccccc1NC(=O)CN1CCC(NC(=O)c2ccc(C)cc2)CC1,?,4%,-4%,16µM*,-20%,-2%
Cc1cc(C(=O)Nc2ccc3c(c2)OCCO3)co1,.,3.2µM*,?,?,3.4µM*,4.5µM*
O=Cc1cccc(OCc2cccc3ccccc23)c1,.,2.8µM*,?,?,27µM*,4µM*
CC1=CC2=NC(=O)/C(=C\c3cccn3CCOc3ccccc3)C(=N)N2O1,?,-3%,-4%,?,-2%,1%
CC1CC(C)CN(C(=O)CSc2nc(Cc3cccs3)nc3ccccc23)C1 (centres undefined),12%,-1%,-16%,?,-3%,-1%
COC(=O)c1cc(NC(=O)CN2C(=O)C(=O)N(C3CCCC3)C2=O)cc(C(=O)OC)c1,.,1%,-1%,?,10%,0%
Cc1ccc2c(c1)C(=O)OC(C(=O)Nc1ncc(Cc3ccccc3Cl)s1)C2 (centres undefined),-5%,.,.,.,-1%,.
CC(=O)c1cccc(Nc2ccc(-c3ccccc3F)nn2)c1,11µM*,2.8µM*,13%,?,5.4µM*,2.2µM*
C=CCNC(=S)Nc1ccc(Br)cc1F,-20%,-2%,-2%,11%,-2%,1%
N#C/C(=C(/O)C(Cl)c1ccccc1)c1nc2ccccc2s1 (centres undefined),-8%,24%,?,?,?,?
CN1/C(=C\C=C2/C(=O)Oc3ccccc3C2=O)C(C)(C)c2ccccc21,?,?,?,-7%,?,2.8µM*
C/C(=N\NC(=O)c1cccc(N/N=C(\C)c2ccco2)c1)c1ccco1,-4%,16%,12%,?,13µM*,?
CCOC(=O)C1=C(COC(=O)c2cccnc2SC)NC(=O)NC1C (centres undefined),.,.,1%,-9%,.,.
O=C(Nc1ccccc1)N1CC[C@@]2(CCCN(C(=O)c3cccc(F)c3)C2)C1,4%,.,.,.,.,.
O=C(c1ccc(-c2ccccc2Cl)o1)N1CCN(c2ccccc2O)CC1,.,12%,-1%,?,?,2%
CN(CC(=O)Nc1ccccc1Cl)C(=O)CSc1nnc(-c2ccco2)n1C,.,1%,2%,1%,.,1%
Cc1ccc(-c2nn(-c3ccccc3)cc2/C=N/n2c(-c3ccncc3)n[nH]c2=S)cc1,.,-9%,18%,?,-1%,-4%
CCOC(=O)CSc1nc2ccc(NC(=O)c3ccccc3F)cc2s1,.,.,.,.,15µM*,.
CC(OC(=O)c1cc(S(=O)(=O)N2CCOCC2)ccc1Br)C(=O)N1CCOCC1 (centres undefined),.,-2%,0%,-7%,5%,1%
COc1ccc(C(O)c2nc3ccccc3n2C)cc1OC (centres undefined),-67%,-21%,-7%,9.2µM*,0%,-20%
